Screening data (PubChem BioAssay)
MPTP block: mitochondrial permeability transition pore inhibitors, primary screen, biochemical, isolated mouse mitochondria, absorbance; Ca2+ swelling absorbance, 30 min; inhibition, % at 10 µM; 360,000 compounds, 1.4% hits;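 active = inhibition of 50% or more, scaled per plate between neutral and stimulator controls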;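 also: 0% = DMSO wells given calcium and 100% = 1 mM EGTA wells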
tim23-1 inh: growth inhibitors of tim23-1 mutant yeast, primary screen, luminescence, uHTS. S. cerevisiae tim23-1 growth, BacTiter-Glo luminescence, 24 h. inhibition, % at 20 µM. 330,000 compounds, 1.3% hits. AID 463212, 2010;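 active = growth inhibition of the mutant yeast at or above 50%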;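 also: temperature-sensitive mutant grown at 25 °C; plate controls were DMSO-treated mutant yeast for no effect and medium wells lacking yeast for full effect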
TIM10 inh: growth inhibitors of isogenic TIM10 control yeast, primary screen, counter-screen for tim10-1 yeast inhibitor project, luminescence, uHTS | S. cerevisiae TIM10 strain growth, BacTiter-Glo luminescence, 24 h | 330,000 compounds, 1.4% hits | inhibition, % at 10 µM | AID 463195, 2010;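 active = inhibition of 40% or more at the single tested concentration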;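 also: wild-type TIM10 isogenic control strain grown at permissive 25 °C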
Mdm2-MdmX inh: inhibitors of human Mdm2-MdmX association, primary screen, cell-based, luminescence, split luciferase, SaOS-2, uHTS; SaOS-2 split-luciferase Mdm2/MdmX complementation; inhibition, % at 8 µM; 330,000 compounds, 3% hits;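 active = inhibition of at least 50% at 8 µM in the primary screen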
tim10-1 inh: growth inhibitors of tim10-1 mutant yeast, primary screen, luminescence, uHTS | S. cerevisiae tim10-1 ts strain growth, BacTiter-Glo, 24 h | inhibition, % at 20 µM | 330,000 compounds, 2.2% hits;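 active = inhibition of at least 40%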;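 also: mutant grown at 25 °C; 0% = DMSO wells with yeast and 100% = wells holding no yeast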
tim10-1 conf: growth inhibitors of tim10-1 mutant yeast, confirmation, single concentration, luminescence, S. cerevisiae | shares compounds with tim10-1 inh | S. cerevisiae tim10-1 ts strain growth, BacTiter-Glo, 24 h | inhibition, % at 20 µM | 7,400 compounds, 56% hits;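 active = inhibition of yeast growth at or above a set limit in either of two repeat tests at 20 µM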;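 also: tim10-1 mutant grown at permissive 25 °C to find synthetic lethal compounds; 0% = DMSO yeast wells and 100% = medium wells without yeast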
tim10 confirm: growth inhibitors of wild-type TIM10 yeast, confirmation, counter-screen for tim10-1 synthetic lethality project, single concentration, luminescence, S. cerevisiae; shares compounds with TIM10 inh; S. cerevisiae tim10 strain growth, BacTiter-Glo luminescence, 24 h; inhibition, % at 10 µM; 4,600 compounds, 63% hits; AID 463215, 2010;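 active = inhibition of yeast growth at or above a set limit in either of two replicates at 10 µM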;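 also: this counterscreen used the strain with wild-type TIM10; 0% = yeast with DMSO and 100% = medium wells lacking yeast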
tim23-1 conf: tim23-1 mutant yeast growth inhibitors, confirmation, luminescence, single concentration; shares compounds with tim23-1 inh; inhibition, % at 20 µM; 4,400 compounds, 83% hits; S. cerevisiae tim23-1 growth, BacTiter-Glo luminescence, 24 h;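 active = inhibition above about 39% in either of two replicate wells at 20 µM, limit read from the data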;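 also: temperature-sensitive tim23-1 mutant grown at 25 °C; 0% = DMSO wells with yeast and 100% = medium wells without yeast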
Active calls of the source: *; / = no result shown. This is a sample that favours compounds with a hit; in the whole collection about 6.3% have one here.

SMILES	MPTP block	tim23-1 inh	TIM10 inh	Mdm2-MdmX inh	tim10-1 inh	tim10-1 conf	tim10 confirm	tim23-1 conf
CC1(C(=O)Nc2cnc3ccccc3c2)CCN1Cc1ccccc1Cl (stereo unspecified)	2	/	/	/	/	/	/	/
COc1ccc(OC)c(C2C(C#N)=C(N)Oc3c2c(C)nn3-c2cccc(Cl)c2)c1 (stereo unspecified)	22	51*	44*	-34	46*	29	15	50*
Cc1c(N2C(=O)/C(=C/C3CC=CCC3)SC2=S)c(=O)n(-c2ccccc2)n1C (stereo unspecified)	1	51*	40	-16	48*	35*	/	47*
NC(=S)N/N=C/c1ccccc1OCCSc1ccc(Cl)cc1	-4	54*	57*	39	43*	32*	3	34
COc1ccc(-c2cc(-c3cc(OC)ccc3O)[nH]n2)cc1	9	59*	51*	-79	44*	29*	42*	61*
CC(=O)N(c1ccccc1)C1CCCC1	1	-9	6	9	-5	/	/	/
CCCS(=O)(=O)NC(=O)C1(C)CCCN(C(=O)c2c(OC)cccc2OC)C1 (stereo unspecified)	-2	/	/	/	/	/	/	/
CC1CCCCC1NC(=O)/C(C#N)=C/c1ccc(F)c(F)c1 (stereo unspecified)	28	54*	59*	26	48*	59*	70*	46*
CC(=O)Nc1cc(-c2cccc(F)c2)cn2c(-c3ccc(F)cc3)cnc12	0	/	/	/	/	/	/	/
CSC1=N/C(=C\c2ccc(F)cc2)C(=O)S1	2	39	8	4	15	/	/	/
O=C1Nc2ccc(Br)cc2/C1=C/C1CC=CCC1 (stereo unspecified)	-5	59*	59*	36	59*	50*	71*	-22
O=C1OC(c2ccc(Br)cc2)=N/C1=C\c1ccco1	0	58*	45*	-4	57*	26	10	44*
Cn1c(/C(C#N)=C/C2CC=CCC2)nc2ccccc21 (stereo unspecified)	-2	69*	34	16	43*	39*	/	51*
CC1(C(=O)NS(=O)(=O)Cc2cccc(Cl)c2)CCN1C(=O)C/C=C/c1ccccc1 (stereo unspecified)	0	/	/	/	/	/	/	/
CCOc1cccc(/C=C(\C#N)C(=O)NC2CC2)c1	3	77*	51*	-9	42*	51*	51*	62*
N#C/C(=C\c1ccccc1Br)C(=O)NC1CC1	-1	84*	67*	7	54*	60*	83*	82*
O=C(CNC(=O)c1cccs1)Nc1cccc(S(=O)(=O)N2CCOCC2)c1	0	10	9	29	-11	/	/	/
Cn1cc(CN2CCC(C(=O)Nc3cccc(-c4cccc(F)c4)c3)CC2)cn1	-1	11	-4	27	-2	/	/	/
COc1ccc(Nc2cc(C)c3cc([N+](=O)[O-])ccc3n2)cc1	4	51*	37	-17	53*	53*	/	67*
O=C(OC(c1ccccc1)c1nccc2ccccc12)c1cc([N+](=O)[O-])cc([N+](=O)[O-])c1 (stereo unspecified)	1	57*	43*	20	54*	45*	-7	47*
O=C(NC1CCCCCCC1)c1ccccc1-c1ccccc1	-1	19	23	7	7	/	/	/
COc1ccc(-n2cccc2/C=C/[N+](=O)[O-])cc1	2	83*	59*	8	62*	53*	-9	73*
COc1ccc(/C(N)=N/OC(=O)c2cc(-c3ccccc3)nc3ccccc23)cc1	1	79*	82*	2	67*	63*	75*	76*
N#C/C(=C\c1ccc(OCC(N)=O)cc1)C(=O)NC1CC1	-1	-4	-1	10	-14	/	/	/
Cc1ccc2cc(/C=C/C(=O)c3ccco3)c(Cl)nc2c1	4	80*	61*	-26	54*	54*	61*	65*
CNC(=O)c1c(NC(=O)C2=COCCO2)sc2c1CCC(C)C2 (stereo unspecified)	0	56*	31	-1	51*	23	/	50*
